Records with an inconclusive call do not appear. Calls of active or inactive are those of the source. How the source made its calls: active means hit-call score of the fitted dose curve at least 0.9, where 1 is the maximum; inconclusive means response in the unintended direction; inactive means score below 0.9.

The target in the test is Androgen receptor (Homo sapiens) (UniProt P10275). The experiment in a line: ATG_AR_TRANS: Attagene TRANS-FACTORIAL HepG2 Assay for human Androgen Receptor (AR) (AID 2282973). Particulars: HepG2 Attagene TRANS-FACTORIAL AR reporter transcription. How it is done: ATG_TRANS is a cell-based, multiplexed-readout assay that uses HepG2, a human liver cell line, with measurements taken at 24 hours after chemical dosing in a 24-well plate.ATG_AR_TRANS is one of 30 assay component(s) measured or calculated from the ATG_TRANS assay. It is designed to make measurements of mRNA induction, a form of inducible reporter, as detected with fluorescence intensity signals by Reverse transcription polymerase chain reaction (RT-PCR) and Capillary electrophoresis technology.Data from the assay component ATG_AR_TRANS was analyzed into 1 assay endpoint. This assay endpoint, ATG_AR_TRANS, was analyzed in the positive analysis fitting direction relative to DMSO as the negative control and baseline of activity. Using a type of inducible reporter, measures of mRNA for gain-of-signal activity can be used to understand the reporter gene at the transcription factor-level as they relate to the gene AR. Furthermore, this assay endpoint can be referred to as a primary readout, because this assay has produced multiple assay endpoints where this one serves a reporter gene function. To generalize the intended target to other relatable targets, this assay endpoint is annotated to the nuclear receptor intended target family, where the subfamily is steroidal.
Sequence of Androgen receptor (Homo sapiens) (P10275 whole entry, looked up): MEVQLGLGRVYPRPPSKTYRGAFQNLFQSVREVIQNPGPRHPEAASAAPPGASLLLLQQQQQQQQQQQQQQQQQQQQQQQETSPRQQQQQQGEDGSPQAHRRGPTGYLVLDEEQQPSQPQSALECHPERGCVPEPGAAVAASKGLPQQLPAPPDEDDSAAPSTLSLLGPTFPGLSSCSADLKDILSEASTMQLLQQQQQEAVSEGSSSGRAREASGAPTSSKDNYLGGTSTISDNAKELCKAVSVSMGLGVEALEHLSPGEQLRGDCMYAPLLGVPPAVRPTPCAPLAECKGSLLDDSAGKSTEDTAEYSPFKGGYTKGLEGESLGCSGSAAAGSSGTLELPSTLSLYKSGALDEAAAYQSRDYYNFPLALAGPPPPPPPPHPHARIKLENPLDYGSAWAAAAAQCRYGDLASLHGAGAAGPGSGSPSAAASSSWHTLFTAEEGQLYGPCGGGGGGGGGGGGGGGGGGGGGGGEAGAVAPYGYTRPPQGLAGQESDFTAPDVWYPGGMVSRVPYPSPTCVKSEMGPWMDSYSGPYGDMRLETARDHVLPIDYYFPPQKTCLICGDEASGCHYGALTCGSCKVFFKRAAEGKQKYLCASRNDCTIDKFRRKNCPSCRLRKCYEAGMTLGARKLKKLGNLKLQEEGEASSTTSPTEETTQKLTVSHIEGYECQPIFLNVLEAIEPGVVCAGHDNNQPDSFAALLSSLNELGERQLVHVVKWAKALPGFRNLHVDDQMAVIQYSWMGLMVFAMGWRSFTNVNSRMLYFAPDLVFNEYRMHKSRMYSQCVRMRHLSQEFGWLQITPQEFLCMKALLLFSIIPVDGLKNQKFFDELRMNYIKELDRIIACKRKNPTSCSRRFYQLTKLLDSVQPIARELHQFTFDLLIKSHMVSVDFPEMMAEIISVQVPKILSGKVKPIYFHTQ
Human liver HepG2 cells are transiently transfected with multiple reporter transcription units (MRTUs) in 6-well plates using FuGene 6 reagent (Roche; 3 ml FuGene/1 mg DNA). The MRTU constructs are regulated by a cis-regulating element (promoter). […] A major difference between the CIS and TRANS system is that in CIS activities of endogenous TFs are measured, whereas the TRANS assay evaluates changes in activities of exogenous, chimeric NR-Gal4 proteins. […] At the end of 24 hour incubation, total RNA was isolated using TriZol reagent (Invitrogen). The isolated RNA is then reverse-transcribed using oligo(dT) primer and Mo-MLV reverse transcriptase (Invitrogen) with DNAse I (Ambion) treatment for 30 min. The one-tenth of the produced cDNA was amplified by PCR using Taq DNA polymerase (Invitrogen) and two reporter sequence-specific primers. The PCR products were fluorescently labeled by primer extension with 6-arboxyfluorescein (6-FAM) 5'-labeled reporter sequence-specific primer (2 min at 95 C, 20 s at 68 C and 10 min at 72 C) and these products were digested with 5U of HpaI (New England Biolabs) for 2h at 37 C. The fragments were purified using Qiaquick PCR columns (Qiagen), analyzed on an ABI 3130xL genetic analyzer (Applied Biosystems) with peak positions identified by using a set of X-rhodamine (ROX)-labeled MapMarker1000 molecular weight standards (BioVentures). The raw capillary electrophoresis data was processed using Attagraph software (Attagene).
In the case of `CC(C)(OOC(C)(C)c1ccccc1)c1ccccc1`, the call was inactive.
Take `O=C1CCCO1`: the result was inactive.
Under `Nc1ccc(Cl)cc1N` stands “inactive”; under `CNC(=O)Oc1cccc2c1OC(C)(C)C2`, “inactive”.
With `CCNS(=O)(=O)C(F)(F)C(F)(F)C(F)(F)C(F)(F)C(F)(F)C(F)(F)C(F)(F)C(F)(F)F`, the result was inactive.
With `CO[C@@H]1[C@H](OC(=O)NC(=O)CCl)CC[C@]2(CO2)[C@H]1[C@@]1(C)O[C@@H]1CC=C(C)C` the entry was “inactive”; with `CC(C)N(Cc1ccccc1)C(=O)C(C)(C)C`, “inactive”.
Under `Cc1cc(N=Nc2ccccc2C)ccc1N` stands “inactive”; under `O=C(Nc1ccccc1)c1ccccc1I`, “inactive”.
With `O=[N+]([O-])C(Br)(CO)CO` the entry was “inactive”; with `CC(C)(O)c1cnn2c(-c3ccc(F)c(-c4c(F)cccc4C#N)c3)cnc2n1`, “inactive”.
Take `CCCCC(CC)COC(=O)c1ccc(C(=O)OCC(CC)CCCC)c(C(=O)OCC(CC)CCCC)c1` (configuration not stated): the outcome was inactive.

These data come from PubChem BioAssay (EPA / NIEHS).
